Measurements reported in PubChem BioAssay.
The source made the active and inactive calls.

What was measured:
[1] = anti-His antibody binders, primary screen, artefact control for SMM control protein annotation, biochemical, small-molecule microarray, 635 nm fluorescence (AID 1128); details: anti-His Alexa647 antibody binding, higher = more signal;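 further: score merges feature fluorescence with signal-to-noise for each printed compound spot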
[2] = test system: Human papillomavirus type 1a E7 protein (residues 1-88); assay: HPV1a E7 small-molecule binders, primary screen, biochemical, small-molecule microarray, residues 1-88, 635 nm (AID 1129); details: small-molecule microarray binding, fluorescence 635 nm; higher = more signal
[3] = target: Focal adhesion kinase 1 (Homo sapiens) (UniProt Q05397); assay: small-molecule microarray binders of FAK, primary screen, biochemical, 635/667 nm fluorescence, BSA, DTT (AID 1130); details: PTK2 binding, 635 nm fluorescence, higher = more signal;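 further: composite of spot emission at 667 nm and signal to noise over triplicate slides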
[4] = test system: Fibrinogen (Alexa647-labelled); assay: fibrinogen binders on compound microarrays, profiling panel, artefact control for SMM control-protein annotation, biochemical, small-molecule microarray, 635/667 nm fluorescence (AID 1131); details: fibrinogen-A647 binding fluorescence, higher = more signal;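 further: z-score merges 667 nm fluorescence with per-spot signal-to-noise over triplicate slides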
[5] = target: Follistatin (Homo sapiens) (UniProt P19883); assay: follistatin binders on small-molecule microarrays, primary screen, biochemical, small-molecule microarray, 635/667 nm fluorescence (AID 1132); details: FST binding, 635 nm fluorescence, higher = more signal
[6] = target: Fibroblast growth factor 2 (Homo sapiens) (UniProt P09038); assay: FGF2 binders on small-molecule microarrays, primary screen, biochemical, small-molecule microarray, 635/667 nm fluorescence (AID 1133); details: small-molecule microarray binding, FGF2, fluorescence 635/667; higher = more signal
[7] = mitochondrial membrane potential change in A549 cells, profiling panel, cell-based, JC-1 fluorescence, basal, 24 h, 100 nL (AID 1138); details: higher = more signal;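 further: A549 lung adenocarcinoma cells under basal conditions with no added stimulus; test concentration not given here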
Lefty1 = Lefty1 binders on small-molecule microarrays, primary screen, biochemical, small-molecule microarray, 635/667 nm fluorescence (AID 1139); details: small-molecule microarray binding, fluorescence 635/667; higher = more signal
[8] = test system: wheat germ agglutinin (Triticum aestivum), Alexa647-labelled; assay: wheat germ agglutinin binders on compound microarrays, profiling panel, artefact control for SMM control-protein annotation, biochemical, small-molecule microarray, 635/667 nm fluorescence (AID 1140); details: WGA-A647 binding, 635 nm fluorescence, higher = more signal;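 further: score merges 667 nm feature emission with signal to noise over triplicate slides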
[9] = target: Luciferin 4-monooxygenase (Photinus pyralis) (UniProt P08659); assay: firefly luciferase enzyme inhibitors, primary screen, biochemical, luminescence, purified enzyme, 2006 set (AID 1141); details: SteadyGlo luminescence, 30 min, higher = more signal, called active from +8 up or from −8 down;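 further: cell-free assay with purified firefly luciferase at 100 ng per well in PBS; test concentration not given here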
Sequence of Luciferin 4-monooxygenase (Photinus pyralis) (P08659 whole entry, looked up): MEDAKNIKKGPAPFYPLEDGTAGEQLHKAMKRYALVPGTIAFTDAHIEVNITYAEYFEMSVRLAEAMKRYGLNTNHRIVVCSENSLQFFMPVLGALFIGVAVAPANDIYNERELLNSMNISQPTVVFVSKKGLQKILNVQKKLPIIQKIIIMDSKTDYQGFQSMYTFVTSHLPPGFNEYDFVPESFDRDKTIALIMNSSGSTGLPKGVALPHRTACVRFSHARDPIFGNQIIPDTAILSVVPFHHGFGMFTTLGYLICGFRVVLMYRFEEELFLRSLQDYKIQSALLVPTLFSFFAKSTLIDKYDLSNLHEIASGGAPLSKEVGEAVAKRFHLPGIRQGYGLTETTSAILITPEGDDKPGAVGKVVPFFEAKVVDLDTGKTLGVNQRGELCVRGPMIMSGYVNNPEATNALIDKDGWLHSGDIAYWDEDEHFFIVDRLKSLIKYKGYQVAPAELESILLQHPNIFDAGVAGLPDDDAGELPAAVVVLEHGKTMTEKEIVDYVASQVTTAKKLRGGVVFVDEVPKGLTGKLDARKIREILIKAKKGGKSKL

Sequence of Follistatin (Homo sapiens) (P19883 whole entry, looked up): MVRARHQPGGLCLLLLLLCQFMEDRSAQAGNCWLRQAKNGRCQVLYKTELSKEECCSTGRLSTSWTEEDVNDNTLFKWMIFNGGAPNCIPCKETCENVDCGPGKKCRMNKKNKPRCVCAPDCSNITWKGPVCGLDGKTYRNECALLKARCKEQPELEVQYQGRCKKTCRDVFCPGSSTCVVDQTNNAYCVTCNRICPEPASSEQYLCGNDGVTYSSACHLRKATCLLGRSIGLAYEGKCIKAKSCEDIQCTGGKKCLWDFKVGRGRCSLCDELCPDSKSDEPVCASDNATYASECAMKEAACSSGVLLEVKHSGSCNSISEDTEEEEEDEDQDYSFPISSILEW
Sequence of Focal adhesion kinase 1 (Homo sapiens) (Q05397 whole entry, looked up): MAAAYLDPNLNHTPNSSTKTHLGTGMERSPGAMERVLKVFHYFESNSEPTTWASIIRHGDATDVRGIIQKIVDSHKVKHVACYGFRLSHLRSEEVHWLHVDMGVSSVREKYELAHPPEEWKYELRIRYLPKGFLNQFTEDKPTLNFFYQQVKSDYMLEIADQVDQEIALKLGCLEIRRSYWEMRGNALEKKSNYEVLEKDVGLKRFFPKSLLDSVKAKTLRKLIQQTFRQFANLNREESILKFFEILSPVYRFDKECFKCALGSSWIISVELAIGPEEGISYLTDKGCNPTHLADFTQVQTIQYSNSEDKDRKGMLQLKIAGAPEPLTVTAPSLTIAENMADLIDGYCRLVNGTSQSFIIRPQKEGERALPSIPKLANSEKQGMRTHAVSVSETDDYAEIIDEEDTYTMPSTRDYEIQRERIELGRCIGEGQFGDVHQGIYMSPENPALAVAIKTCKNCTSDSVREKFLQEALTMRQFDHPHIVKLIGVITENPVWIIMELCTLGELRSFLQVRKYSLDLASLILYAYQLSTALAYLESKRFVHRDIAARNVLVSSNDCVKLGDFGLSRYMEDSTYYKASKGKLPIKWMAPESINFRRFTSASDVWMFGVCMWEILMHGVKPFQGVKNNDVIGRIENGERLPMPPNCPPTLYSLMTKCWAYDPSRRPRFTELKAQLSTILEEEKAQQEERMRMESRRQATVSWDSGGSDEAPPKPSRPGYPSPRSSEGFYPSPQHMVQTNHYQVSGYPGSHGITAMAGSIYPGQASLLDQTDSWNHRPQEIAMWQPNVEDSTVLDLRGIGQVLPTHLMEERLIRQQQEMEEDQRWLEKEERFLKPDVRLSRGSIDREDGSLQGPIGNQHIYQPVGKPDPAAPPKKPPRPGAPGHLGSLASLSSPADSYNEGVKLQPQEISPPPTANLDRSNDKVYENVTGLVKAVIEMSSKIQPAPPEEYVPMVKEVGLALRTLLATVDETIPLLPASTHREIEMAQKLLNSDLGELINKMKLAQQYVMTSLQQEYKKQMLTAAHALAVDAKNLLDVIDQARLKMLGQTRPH
Sequence of Fibroblast growth factor 2 (Homo sapiens) (P09038 whole entry, looked up): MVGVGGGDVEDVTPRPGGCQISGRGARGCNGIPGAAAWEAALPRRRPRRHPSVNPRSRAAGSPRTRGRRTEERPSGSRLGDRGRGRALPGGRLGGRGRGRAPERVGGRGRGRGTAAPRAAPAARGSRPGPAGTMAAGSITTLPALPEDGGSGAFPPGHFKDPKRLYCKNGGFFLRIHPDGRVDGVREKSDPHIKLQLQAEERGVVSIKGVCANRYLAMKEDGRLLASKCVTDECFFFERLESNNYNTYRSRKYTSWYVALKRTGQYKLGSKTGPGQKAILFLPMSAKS

SMILES | composite z-score [1] | composite z-score [2] | composite z-score [3] | composite z-score [4] | composite z-score [5] | composite z-score [6] | z-score [7] | composite z-score (Lefty1) | composite z-score [8] | z-score [9]
C=CCN(C(=O)C1N(c2ccc(CCO)cc2)C(=O)C2C(C(=O)O)C3C=CC21O3)C(C)(C)C (stereo not given) | -1.51 | -0.55 | -0.612 | -1.4 | -2.8 | -2.13 | -0.112 | -3.43 | -2.09 | -0.163 (inactive)
O=C1NC(=O)C2C1C=CC(C(O)C=Cc1ccc([N+](=O)[O-])cc1)N2Nc1ccccn1 (stereo not given) | 2.75 | 0.235 | -0.0708 | 0.123 | 0.637 | 1.92 | 0.361 | 0.509 | 0.551 | -1.07 (inactive)
CO[C@H]1COC(=O)[C@@H](C)COC(=O)[C@H](Cc2ccccc2)NC(=O)CC=C[C@H]1C | -1.35 | -0.0007 | -0.62 | 0.177 | 0.932 | 0.771 | 1.04 | 1.27 | -0.457 | -0.897 (inactive)
CCCNC(=O)[C@@H]1c2ccccc2C(=O)N(Cc2cc(F)cc(C(F)(F)F)c2)[C@H]1c1ccc(CO)cc1 | 2.1 | 1.14 | 0.674 | 0.62 | 1.41 | 0.587 | 1.74 | 1.58 | 0.628 | -0.747 (inactive)
CC(c1ccccc1)C(O)C1C=CC2C(=O)N(C)C(=O)C2N1N(c1ccccc1)c1ccccc1 (stereo not given) | 0.69 | 0.919 | 0.467 | 0.948 | -0.19 | -0.377 | 0.755 | -0.617 | 1.18 | -0.273 (inactive)
[N-]=[N+]=NCc1ccccc1[C@H]1OC(c2ccc(OCCCO)cc2)=N[C@@]1(Cc1ccccc1N=[N+]=[N-])C(=O)NCc1ccccc1 | 0.859 | 1.18 | 0.636 | 0.82 | 1.03 | 0.299 | 0.623 | 0.0912 | 1 | -1.17 (inactive)
C=CCN1C(=O)[C@]2(O[C@H](CCn3cc(CCO)nn3)[C@@H]([Si](C)(C)c3ccc(OC)cc3)[C@@H]2C)c2cc(NC(=O)c3ccc(OC)cc3)ccc21 | 0.94 | 1.14 | 0.611 | 0.708 | 1.35 | 1.2 | 2.37 | 1.01 | 0.816 | -2.28 (inactive)
C=CC[C@]1(C(=O)N2CCCCC2)N=C(c2ccc(OCCCO)cc2)O[C@H]1c1ccccc1N=[N+]=[N-] | 2.94 | 1.26 | 0.426 | 1.01 | 1.4 | 1.55 | -0.591 | 1.48 | 1.37 | -10 (active)
O=C1OCCC=C[C@H]2OC34C=CCN(Cc5ccccc5)C(=O)[C@H]3N(CCO)C(=O)[C@@H]4C12 (stereo not given in full) | -0.954 | -1.18 | -0.616 | -1.89 | -1.21 | -0.379 | 0.252 | -0.705 | -2.09 | -0.678 (inactive)
CC1CC/C=C\[C@H]2OC34C=CCN(Cn5nnc6ccccc65)C(=O)[C@H]3N(C(C)CO)C(=O)[C@@H]4C2C(=O)O1 (stereo not given in full) | 0.52 | -1.01 | -0.305 | -0.559 | -0.491 | -1.01 | 0.417 | -0.328 | -0.462 | -0.223 (inactive)
O=C1O[C@H](c2ccccc2)[C@H](c2ccccc2)N2[C@H]1[C@@H](C(=O)Nc1nc3ccccc3s1)[C@]1(C(=O)Nc3ccc(C#CC4=CCCCC4)cc31)[C@H]2c1ccccc1OCCO | 0.485 | 1.15 | 0.66 | 0.797 | 0.968 | 1.2 | -2.27 | 0.966 | -0.17 | -1.01 (inactive)
C=C(COC)C(=O)CC[C@H](OC(=O)c1ccccc1-c1ccccc1C(=O)O)c1cccc(OCCO)c1 | 2.49 | 1.27 | 0.403 | -0.46 | 1.56 | 2.11 | -1.02 | 1.65 | -0.496 | -4.13 (inactive)
C[C@@H]1CC[C@H]2C(=O)N3CCC[C@H]3C(=O)N2[C@H]1c1ccc(Br)cc1 | 0.136 | -0.366 | 0.335 | 0.0658 | 0.162 | 0.36 | 1.68 | 0.724 | -0.169 | -1.02 (inactive)
COc1cc(CO)cc(I)c1O[C@H]1C=C(C(=O)NCCO)C[C@@H](NCCc2c[nH]c3ccccc23)[C@@H]1O | 0.876 | 0.579 | -0.0981 | 0.824 | 0.792 | 0.243 | 0.898 | 0.28 | 1.21 | 0.47 (inactive)
CCCNC(=O)[C@@]1(Sc2ccc(C)cc2)CC(=O)N(Cc2ccccc2Cl)[C@@H]1c1ccc(CO)cc1 | 1.12 | 1.15 | 0.29 | 0.789 | 1.42 | 1.6 | 1.02 | 1.19 | 1.18 | -0.0629 (inactive)
COCCCNC(=O)[C@@]1(c2ccc([N+](=O)[O-])cc2)CC(=O)N(C2CCCCC2)[C@@H]1c1ccc(CO)cc1 | 1.13 | 0.542 | 0.643 | -0.523 | -0.0809 | 0.269 | 0.612 | -1.4 | -0.273 | -0.501 (inactive)
C#CCCCON=C1C[C@@H](O)[C@@H](O)[C@@H]2[C@@H]3C(=O)N(Cc4ccc5c(c4)OCO5)C(=O)[C@@H]3CC[C@H]12 | 0.833 | 0.57 | 0.168 | 0.573 | 1.03 | 0.4 | -0.421 | 1.59 | -0.142 | 0.975 (inactive)

SMILES | composite z-score [1] | composite z-score [2] | composite z-score [3] | composite z-score [4] | composite z-score [5] | composite z-score [6] | z-score [7] | composite z-score (Lefty1) | composite z-score [8] | z-score [9]
CCN1C(C)=C(C(=O)OC)[C@@H](c2ccccc2)N2C(=O)[C@](O)(C(=O)OC)[C@@H](c3ccccc3)C(C(C)=O)=C12 | 0.189 | 0.0108 | -0.413 | -1.11 | 0.679 | 1.05 | -0.21 | 1.1 | -0.531 | -1.03 (inactive)
C=CC[C@@]1(C(=O)N2CCOCC2)N=C(c2ccc(OCCCO)cc2)O[C@@H]1c1ccccc1 | 0.805 | 1.19 | 1.57 | -0.0135 | -0.338 | -0.355 | 1.89 | -1.02 | 0.868 | -0.871 (inactive)
N#Cc1ccc(NN2C(C(O)c3ccc(I)cc3)C=CC3C(=O)N(c4ccccc4)C(=O)C32)cc1 (stereo not given) | 1.33 | 1.25 | 0.945 | 0.945 | 0.402 | -0.194 | 1.96 | -0.491 | 1.3 | 0.628 (inactive)
CO[C@@H]1COC(=O)CC=C[C@@H](C)[C@H](OC)COC(=O)CC=C[C@H]1C | 0.0112 | -1.31 | -0.436 | -1.05 | 1.48 | 1.34 | 1.77 | 0.712 | -0.812 | -1.08 (inactive)
C=C(CCCC)C(=O)CC[C@@H](OC(=O)c1cccnc1)c1cccc(OCCO)c1 | 0.419 | -0.411 | 0.533 | 0.314 | 0.674 | 1.14 | 3.35 | 0.779 | 0.59 | -3.06 (inactive)
CN(C)c1ccc(C(O)C2C=CC3C(=O)NC(=O)C3N2Nc2ccc(Cl)cc2Cl)cc1 (stereo not given) | -0.129 | 1.14 | 0.155 | 0.762 | 1.16 | -0.785 | 0.587 | -0.345 | 0.5 | -0.316 (inactive)
COc1ccc(C(=O)Nc2ccc(CN3C(=O)[C@]4(O[C@H](CCn5cc(CCO)nn5)[C@@H]([Si](C)(C)c5ccc(OC)cc5)[C@@H]4C)c4ccccc43)cc2)cc1 | 0.748 | 1.13 | 0.203 | 0.92 | 0.867 | 1.57 | 1.14 | 0.426 | 0.798 | -1.26 (inactive)
CC(C)(C)OC(=O)CC[C@]1(C(=O)N2CCCCC2)N=C(c2ccc(OCCCO)cc2)O[C@H]1c1ccccc1 | 1.81 | 1.2 | 0.717 | 0.985 | 1.24 | 1.15 | 1.98 | 1.01 | 1.27 | -2.85 (inactive)
CCCC[C@@H]1C[C@H]1[C@@H](NC(=O)c1cccs1)c1ccc(Cl)cc1 | -0.492 | -1.19 | -0.393 | -1.26 | -1.44 | -1.6 | -0.363 | -1.58 | -0.746 | 0.191 (inactive)
Cc1ccc([C@@H]2CC=C(C(=O)O)[C@H](c3ccccc3)N2S(=O)(=O)c2ccc(C)cc2)cc1 | 2.65 | 1.24 | 0.574 | 0.894 | -0.358 | -0.847 | -1.47 | -0.691 | 1.35 | 1.33 (inactive)
C=CCC(OC(C)=O)[C@@H]1[C@@H](N(Cc2ccc(-c3ccccc3)cc2)C(=O)c2ccc(-c3ccccc3)cc2)c2cc(OCCCO)ccc2N1C(=O)Cc1ccc(OC)cc1 (stereo not given in full) | -0.347 | 0.328 | 0.602 | 0.466 | 0.856 | 0.0338 | 0.764 | 0.0287 | 0.192 | -0.115 (inactive)
CCCCO[C@H]1C[C@H]2C(Br)=C[C@@]1(CO)C(=O)[C@]21CO1 | -0.487 | -0.153 | 0.692 | -0.46 | 0.452 | 0.0225 | 0.826 | 0.641 | -0.283 | -0.553 (inactive)
CO[C@H]1O[C@H](CO)[C@@H](OC(=O)Nc2ccc(Oc3ccccc3)cc2)[C@H](OC(=O)Nc2ccccc2-c2ccccc2)[C@H]1OC(=O)Nc1ccccc1-c1ccccc1 | 2.31 | 1.24 | 1.62 | 0.98 | 0.95 | 0.938 | -1.28 | 0.62 | 1.38 | -1.02 (inactive)
CCOC(=O)C1=CC[C@@H](c2ccccc2)N(S(=O)(=O)c2ccc(C)cc2)[C@H]1C | 1.18 | 1.24 | 0.147 | 1.02 | 0.92 | 0.952 | 3.66 | 0.778 | 0.457 | 0.347 (inactive)
O=C1OCCC/C=C\[C@H]2OC34C=CCN(CCN5CCOCC5)C(=O)[C@H]3N(CCCCCO)C(=O)[C@@H]4C12 (stereo not given in full) | -0.265 | -2.02 | -1.29 | -1.25 | -0.267 | -0.821 | -0.203 | -0.84 | -0.858 | 0.32 (inactive)
Cc1ccc(S[C@]2(C(=O)NCCCN(C)C)CC(=O)N(C3CCCCC3)[C@@H]2c2ccc(CO)cc2I)cc1 | 0.731 | -0.171 | -0.471 | -1.32 | -0.351 | -0.29 | 3.41 | -0.695 | -1.54 | -1.38 (inactive)
